The list is not random: actives were taken first. Their share in the collection is about 6.1%.
ERK AVP block = vasopressin-driven ERK pathway inhibition; HEK293-V1b, vasopressin-stimulated pERK AlphaScreen; Potency, µM (titrated, usually from 57.5 µM), inactives show at the top dose activity, negative = inhibition, most hits filed as inhibitors; 72,000 tested, 0.99% active; AID 995; further: on the % scale 0 is the no-effect control and ±100 the full control effect; nearly all actives have a fitted effect of over 55% in size
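Phosphorylated ERK1/2 detected via AlphaScreen bead proximity in lysates of V1b-expressing HEK293 cells given 25 nM vasopressin for 5 min after 30 min compound exposure (37 °C). AC50 from Hill equation; basal DMSO 0%, vasopressin 100%.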
TSHR ag = activates the human thyroid stimulating hormone receptor; HEK293-CNG-TSHR cells (CNG channel as cAMP sensor), membrane potential dye, cAMP; Potency, µM (titrated, usually from 57.1 µM), for inactives: at the top dose activation, most hits filed as activators; P16473; 73,000 tested, 0.48% active; AID 926; active means well fitted activation curve with a large enough effect in the main read-out, with a control signal flat, not every such curve was filed as active; inconclusive means small, poorly fitted or top-dose-only effect, or a change in a side signal; inactive means no such curve, though single readings can be large or run the other way; % of control where 0% means no effect;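 further: the control signal comes from parental cells without the receptor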
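HEK 293 cells stably expressing TSHR and a modified CNG channel, with CNG-only parental cells as counterscreen, were preloaded 60 min at room temperature with membrane potential dye containing 100 uM RO 20-1724. Compound exposure was 30 min, and depolarization was read as fluorescence at 590 nm.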
HEK293 cAMP cs = raises cAMP in parental HEK293 cells, TSHR agonist counter-screen | parental HEK293 CNG cAMP sensor, membrane potential fluorescence | Potency, µM (series often up to 57.1 µM), for inactives: at the highest dose activation, hits mostly activators | 73,000 tested, 2.5% active | AID 938; further: % of control where 0% means no effect; nearly all actives have a fitted effect of over 55% in size
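Parental HEK 293 cells stably expressing a cAMP-gated CNG channel were loaded with membrane potential dye containing 100 uM RO 20-1724 for 60 min. Compound added for 30 min; depolarization read as fluorescence intensity at 590 nm.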
Luciferase inh = blocks Photinus pyralis firefly luciferase activity. AID 411. purified firefly luciferase, luminescence, 8 min. 72,000 tested, 2.2% active. Potency, µM (top dose mostly 57.1 µM), without a hit: at the highest dose activity change, negative = inhibition, hits mostly inhibitors. P08659; further: on the % scale 0 is the no-effect control and ±100 the full control effect; nearly all actives have a fitted effect of over 40% in size
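Inhibition of light generation by firefly luciferase from ATP and luciferin was profiled with concentration-response curves per sample, ATP held at 10 uM within the enzyme's linear range. Plates were read by luminescence after an 8-minute ambient incubation.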
GBA activity = modulators of human glucocerebrosidase | P04062 | purified enzyme, resorufin glucoside fluorescence (screen aimed at inhibitors), 20 min | Potency, µM | 48,000 tested, 1.1% active | AID 360; in the data active means potency below about 15 µM; inconclusive means mostly about 16 µM to 33 µM;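 further: the screen sought inhibitors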
Target sequence (P04062 whole entry, looked up): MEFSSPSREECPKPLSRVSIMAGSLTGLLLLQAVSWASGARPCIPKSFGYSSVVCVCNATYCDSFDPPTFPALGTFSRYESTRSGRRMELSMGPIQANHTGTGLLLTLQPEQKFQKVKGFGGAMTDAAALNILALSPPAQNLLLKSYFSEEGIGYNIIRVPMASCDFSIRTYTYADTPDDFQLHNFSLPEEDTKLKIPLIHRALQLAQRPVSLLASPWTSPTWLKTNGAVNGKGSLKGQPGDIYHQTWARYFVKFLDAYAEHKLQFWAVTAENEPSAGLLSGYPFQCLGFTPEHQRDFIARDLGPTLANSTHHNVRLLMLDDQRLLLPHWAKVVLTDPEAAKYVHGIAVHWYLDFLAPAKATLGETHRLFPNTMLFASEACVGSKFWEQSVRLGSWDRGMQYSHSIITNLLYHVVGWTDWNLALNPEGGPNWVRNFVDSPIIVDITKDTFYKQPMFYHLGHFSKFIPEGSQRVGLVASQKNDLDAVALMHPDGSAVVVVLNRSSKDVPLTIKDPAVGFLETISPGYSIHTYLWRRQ
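Normal human glucocerebrosidase (0.2 nM final) was assayed with resorufin β-D-glucopyranoside (30 uM final) in 50mM citric acid/KH2PO4, 10mM sodium taurocholate, 0.01% tween-20, pH 5.9. Compounds were titrated; fluorescence (Ex 548, Em 600) read after 20 min at RT.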
Bst PK mod = modulators of Bacillus stearothermophilus pyruvate kinase; purified pyruvate kinase, luminescence ATP production; ribose 5-phosphate activator present at AC10; Potency, µM; 51,000 tested, 1.2% active; in the data active means potency below about 11 µM; inconclusive means mostly about 12 µM to 25 µM;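 the screen sought inhibitors and activators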;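 further: scaled between full activation by ribose 5 phosphate and full inhibition by luteolin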
* = called active by the depositor; ? = inconclusive; . = not tested or not shown; ! = repeats disagree; [ ] = another dose, or the depositor's remark. Unless noted, the call rests on the fitted dose curve; in most records, active means well fitted curve in the direction sought with a large enough effect; inconclusive means small, poorly fitted or top-dose-only effect, or another doubt; inactive means no such curve, though single readings can be large; an effect the other way counts as inactive or inconclusive. Potency means the concentration at half of the fitted maximal effect.

SMILES	ERK AVP block	TSHR ag	HEK293 cAMP cs	Luciferase inh	GBA activity	Bst PK mod
COC(=O)c1c(C)oc2ccc(OC(=O)N3CCOCC3)cc12	-13.2%	25.1µM*	4.6%	1.8%	>76.9	>57
O=C(O)c1ccccc1-c1c2cc(Br)c(=O)cc-2oc2[c]([Hg])c(O)c(Br)cc12	15.8µM*!	0.8%[25.6 µM]	9.3%[25.6 µM]	-12.8%[25.5 µM]	.	.
CCNC(=O)[C@@H]1O[C@@H](n2cnc3c(N)ncnc32)[C@@H](O)[C@H]1O	-38.2%	?	0.159µM*	0.5%	.	.
N[C@@H](Cc1cc(O)c(O)cc1O)C(=O)O	-27.0%	6.0%	-4.3%	-3.7%	.	.
CC[C@H](CO)NC(=O)[C@H]1C=C2c3cccc4[nH]cc(c34)C[C@H]2N(C)C1	.	-0.9%	-1.4%	-0.1%[11.4 µM]	.	.
CNc1ccccc1C(=O)O	-9.6%	.	.	.	.	.
C=CCn1c(O)c(C(C)=Nc2ccc(N(C)C)cc2)c(=O)[nH]c1=O	12.6µM*	4.2%	-0.1%	1.9%	>76.9	>57
O=C(c1cc2ccccc2oc1=O)N1CCC2(CC1)OCCO2	-3.6%	-5.7%	3.2%	4.6%	>76.9	>57
CC(C)C(=O)c1cn(Cc2ccccc2C#N)c2ccccc12	-8.3%	?	25.1µM*	0.3%	>76.9	>57
CC(C)=CCCC1(C)C=Cc2c(O)c3c(c(CC=C(C)C)c2O1)OC12C(=CC4CC1C(C)(C)OC2(C/C=C(/C)C(=O)O)C4O)C3=O (stereo not given)	5.01µM*	.	.	.	.	.
CCN1C[C@]2(C)CC[C@@H](O)[C@]34[C@@H]5CC6[C@@H](OC)C[C@@](O)([C@H]5[C@@H]6O)[C@@H](C[C@@H]23)[C@H]14	-5.0%	5.2%	1.0%	-2.1%	.	.
COCCOC(=O)c1ccccc1C(=O)OCCOC	30.7%	?	-22.4%	.	.	.
CC(=O)c1c(O)n(C)c(=S)n(-c2ccccc2)c1=O	-1.3%	?	1µM*	0.7%	>76.9	>57
Clc1ccc(CO[C@@H](Cn2ccnc2)c2ccc(Cl)cc2Cl)cc1	-5.4%[25.7 µM]	?	15.8µM*	11.1%[25.5 µM]	.	.
CC1=C(O)C(=O)C=C2C1=CC=C1[C@]2(C)CC[C@@]2(C)C3C[C@](C)(C(=O)O)CC[C@@]3(C)CC[C@@]12C (stereo not given in full)	31.6µM*	.	.	.	.	.
CC(C)CCCC1(C)C=Cc2c(O)c3c(c(CCC(C)C)c2O1)OC12C(CC4CC1C(C)(C)OC2(CCC(C)C(=O)O)C4O)C3=O (stereo not given)	28.3%	.	.	.	.	.
CCOc1ccc(-c2cc(C(=O)N3CCC4(CC3)OCCO4)c3ccccc3n2)cc1	-8.6%	-0.5%[11.4 µM]	15.5%	0.631µM*	.	0.71*
Cc1cccn2c(=O)c3c(nc12)N1CCC(Cc2ccccc2)CC1C1(C3)C(=O)N(C)C(=O)N(C)C1=O (stereo not given)	36.1%	?	20µM*	1.9%	6.33*	>57
Cc1ccc(C2(c3ccc(C)c(O)c3C)CCN(C)CC2)c(C)c1O	-26.3%[11.5 µM]	-0.6%[11.4 µM]	-4.9%[11.4 µM]	2.6%[11.4 µM]	.	.
COc1cc2c(cc1OC)-c1c(O)c(OC)cc3c1[C@@H](C2)N(C)CC3	.	-4.0%	10.2%	-1.0%[11.4 µM]	.	.
CCCCCCCCCCCCCC(=O)O[C@H]1[C@@H](C)[C@@]2(O)[C@@H](C=C(CO)C[C@]3(O)C(=O)C(C)=C[C@@H]23)C2C(C)(C)[C@]21OC(C)=O (stereo not given in full)	19.6%	?	?	-3.7%	.	.
O=C(c1ccccc1)c1cn(CC(=O)N2CCCC2)c2ccccc12	-6.5%	4.5%	7.2%	-1.1%	.	.
COC(=O)[C@]1(C)CC[C@@]2(C)CC[C@@]3(C)C4=CCc5c(cc(O)c(O)c5C)[C@]4(C)CC[C@@]3(C)C2C1 (stereo not given in full)	8.2%	.	.	.	.	.
O=C(O)CN1CCN(CC(=O)O)CC(=O)[O][Hg][O]C(=O)C1	-19.7%[11.5 µM]	1.6%[11.4 µM]	-6.6%[11.4 µM]	-11.1%[11.4 µM]	.	.
COc1ccc(C(=O)c2c(C)n(CCN3CCOCC3)c3cc(I)ccc23)cc1	1.1%	?	6.31µM*	0.4%	.	.
SMILES	ERK AVP block	TSHR ag	HEK293 cAMP cs	Luciferase inh	GBA activity	Bst PK mod
CC(C)[C@H]1C(=O)N2CCC[C@@H]2[C@]2(O)O[C@@](NC(=O)[C@H]3C=C4c5cccc6[nH]cc(c56)C[C@H]4N(C)C3)(C(C)C)C(=O)N12	.	-5.5%	-5.2%	-1.1%[11.4 µM]	.	.
CC(=O)N(C1=NCCCS1)c1ccc(F)cc1	0.3%	?	1.58µM*	3.4%	>76.9	>57
CC1(C)CN=C(Nc2nc3ccccc3s2)S1	-2.7%	.	24.0%	15.8µM*	>76.9	.
c1ccc(C(OCCN2CCNCC2)c2ccccc2)cc1	-26.2%	3.7%	10.1%	1.4%	>76.9	>57
CN1C(=O)N(C)C(=O)C2(Cc3c(nc4ccccn4c3=O)N3CCC(Cc4ccccc4)CC32)C1=O (stereo not given)	12.6%	.	12.6%	1.3%	13.3*	>57
C(=C/c1ccccc1)/CN1CCN(CCOC(c2ccccc2)c2ccccc2)CC1	?	31.6µM*	6.5%	0.0%	.	.
CC[C@H](CO)NC(=O)[C@@H]1C=C2c3cccc4[nH]cc(c34)C[C@@H]2N(C)C1	-13.5%	?	?	1.1%	.	.
O=C(Oc1ccc2ccc(OC(=O)N3CCOCC3)cc2c1)N1CCOCC1	2.3%	?	?	-13.3%	.	.
C/C=C1\C[C@H](C)[C@](O)(CO)C(=O)OCC2=CCN3CC[C@@H](OC1=O)[C@@H]23	.	7.8%	9.1%	0.5%[11.4 µM]	.	.
CC1CC[C@@]2(OC1)O[C@@H]1[C@@H](O)[C@H]3C4CC[C@H]5C[C@@H](O[C@@H]6O[C@H](CO)[C@H](O[C@@H]7O[C@H](CO)[C@@H](O)[C@H](O[C@@H]8OC[C@@H](O)[C@H](O)[C@H]8O)[C@H]7O[C@@H]7O[C@H](CO)[C@@H](O)[C@H](O[C@@H]8O[C@H](CO)[C@@H](O)[C@H](O)[C@H]8O)[C@H]7O)[C@H](O)[C@H]6O)[C@H](O)C[C@]5(C)C4CC[C@]3(C)[C@H]1[C@@H]2C (stereo not given in full)	39.8µM*	.	.	.	.	.
C[CH2][Hg][S]c1ccccc1C(=O)O	10µM*	.	.	.	.	.
C=CCn1c(O)c(C(C)=Nc2ccc(N(CC)CC)cc2)c(=O)[nH]c1=O	-19.5%	.	-8.0%	0.4%	>76.9	>57
C[C@@]12CC[C@H]3[C@@H](CC[C@@H]4C[C@H](O)CC[C@]43C)[C@H]1CC[C@H]2O	-14.2%	?	?	-1.5%	.	.
C[As+](C)(c1ccc(Br)c([N+](=O)[O-])c1)c1ccc(Br)c([N+](=O)[O-])c1.O=[N+]([O-])O	14.2%[11.5 µM]	6.1%[11.4 µM]	1.5%[11.4 µM]	3.0%[11.4 µM]	.	.
CC(C)C[C@H](NP(=O)(O)O[C@@H]1O[C@@H](C)[C@@H](O)[C@@H](O)[C@H]1O)C(=O)N[C@@H](Cc1c[nH]c2ccccc12)C(=O)O	-12.5%	2.4%	-3.3%	-0.5%	.	.
